From PubChem
Compounds with a hit are over-represented: about 1.8% of the library has one in this group of screens.
LYPLA2 counter: counter-screen for PME1 inhibitors: inhibitors of human LYPLA2. AID 2177. O95372. recombinant LYPLA2, FP-Rh probe fluorescence polarization. 0.38% of 320,000 active. inhibition, % at 5.9 µM;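 active = inhibition above the screen-wide mean plus 3 SD, limit set per campaign, cut at about 26% in these data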;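 note: 0% = LYPLA2 with DMSO and 100% = wells lacking LYPLA2 enzyme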
Fam108B counter: Fam108B inhibition, counter-screen for RBBP9 inhibitors; recombinant Fam108B, FP-Rh probe fluorescence polarization; inhibition, % at 9.51 µM; 0.33% of 300,000 active; AID 1947;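 active = inhibition above the screen mean inhibition plus 3 SD, computed separately per campaign, cut at about 18% in these data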;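 note: inhibitors lower polarization as less probe binds the enzyme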
PME-1 primary: PME-1 (human) inhibition. Q9Y570. recombinant PME-1, FP-Rh probe fluorescence polarization. inhibition, % at 5.9 µM. 0.53% of 320,000 active;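 active = inhibition above the campaign mean of all compounds plus 3 SD, cut at about 26% in these data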;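 note: competitive labeling of PME-1 active site by serine hydrolase directed probe; 0% = PME-1 with DMSO and 100% = wells lacking PME-1 enzyme; inhibitors block probe labeling so polarization falls and inhibition rises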
GSTO1 counter: GSTO1 inhibition, counter-screen for RBBP9 inhibitors. P78417. recombinant GSTO1, activity-based probe fluorescence polarization. inhibition, % at 5.96 µM. 1.1% of 300,000 active. AID 1974;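 active = inhibition above the campaign mean inhibition plus 3 SD, cut at about 35% in these data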;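 note: 0% = GSTO1-1 with DMSO and 100% = wells lacking GSTO1-1 enzyme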
PAD4 inh: inhibitors of human PAD4; Q9UM07; recombinant PAD4, RCA probe fluorescence polarization; inhibition, % at 6.36 µM; 0.41% of 330,000 active;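 active = percent inhibition above a cutoff equal to the mean of all tested compounds plus 3 SD, cut at about 15% in these data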;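 note: 0% = PAD4 with RCA probe and DMSO and 100% = probe without PAD4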
Target sequence (Q9UM07 whole entry, looked up): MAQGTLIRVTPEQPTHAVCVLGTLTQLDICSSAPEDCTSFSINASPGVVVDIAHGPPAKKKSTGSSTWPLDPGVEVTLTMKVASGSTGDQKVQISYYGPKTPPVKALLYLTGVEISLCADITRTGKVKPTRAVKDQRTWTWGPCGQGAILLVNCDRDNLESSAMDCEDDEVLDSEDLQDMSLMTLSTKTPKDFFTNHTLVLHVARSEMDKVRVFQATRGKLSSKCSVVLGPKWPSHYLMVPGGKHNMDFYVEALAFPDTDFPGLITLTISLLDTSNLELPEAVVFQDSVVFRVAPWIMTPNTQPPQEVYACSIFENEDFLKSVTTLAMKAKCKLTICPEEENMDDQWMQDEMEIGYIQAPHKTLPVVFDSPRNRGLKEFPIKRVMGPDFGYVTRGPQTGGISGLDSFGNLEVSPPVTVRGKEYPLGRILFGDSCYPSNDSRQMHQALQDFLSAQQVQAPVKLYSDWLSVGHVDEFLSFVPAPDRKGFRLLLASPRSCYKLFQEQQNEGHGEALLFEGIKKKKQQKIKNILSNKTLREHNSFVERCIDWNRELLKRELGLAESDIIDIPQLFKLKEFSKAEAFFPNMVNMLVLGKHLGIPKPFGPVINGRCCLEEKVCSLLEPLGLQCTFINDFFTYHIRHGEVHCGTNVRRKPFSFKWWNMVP
LYPLA1 counter: counter-screen for PME1 inhibitors: inhibitors of human LYPLA1; recombinant LYPLA1, FP-Rh probe fluorescence polarization; 0.16% of 320,000 active; inhibition, % at 5.9 µM;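 active = inhibition above the mean of all tested compounds plus 3 SD, set per campaign, cut at about 14% in these data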;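 note: inhibitors block serine hydrolase probe labeling of LYPLA1 so polarization falls; 0% = enzyme with DMSO and 100% = wells lacking LYPLA1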
LYPLA2 confirm: counter-screen for PME1 inhibitors: confirmation of human LYPLA2 inhibitors; shares compounds with LYPLA2 counter; recombinant LYPLA2, FP-Rh probe fluorescence polarization; inhibition, % at 5.9 µM; 72% of 1,100 active; AID 2232;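 active = mean inhibition across replicates above the hit cutoff set in the primary screen, cut at about 26% in these data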;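 note: blocked labeling of the enzyme by serine hydrolase FP-Rh probe lowers polarization; 0% = enzyme with DMSO and 100% = wells lacking LYPLA2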
LYPLA2 ABPP: inhibitors of human LYPLA2; shares compounds with LYPLA2 counter; rhLYPLA2 in mouse brain proteome, gel ABPP FP-Rh; inhibition, % at 20 µM; 30% of 150 active; AID 652029;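 active = inhibition of LYPLA2 enzyme probe labeling above about 50%, limit read from the data; inactive = inhibition below that limit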;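 note: loss of FP-Rh probe labeling of the LYPLA2 gel band measured as band density; 0% = DMSO only control band and 100% = blank gel background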
* hit, by the source's call; / = no result shown.

SMILES	LYPLA2 counter	Fam108B counter	PME-1 primary	GSTO1 counter	PAD4 inh	LYPLA1 counter	LYPLA2 confirm	others
CCN(CC)S(=O)(=O)c1ccc(N2CCOCC2)c(NC(=O)COc2ccc(C#N)cc2)c1	77*	-4	11	14	-7	4	79*	LYPLA2 ABPP=64*
Cc1ccc(NC(=O)c2cccc(S(=O)(=O)N(C)C3CCCCC3)c2)nc1	1	4	2	3	-2	5	/
CCC(C)C1=CC(=Nc2c(C)n(C)n(-c3ccccc3)c2=O)C=C(C(C)CC)C1=O (stereo unspecified)	2	-4	-3	9	-7	-4	/
O=C(CC1SC(N2CCCC2)=NC1=O)Nc1ccc(C(=O)N2CCN(c3cccc(Cl)c3)CC2)cc1 (stereo unspecified)	30*	0	-2	9	-3	0	62*	LYPLA2 ABPP=38
COc1cc(/C=C2/NC(=O)N(Cc3ccccc3F)C2=O)ccc1Oc1ccc([N+](=O)[O-])cn1	62*	-7	8	0	2	-2	72*
O=C(Nc1ccc(N2CCN(C(=O)c3ccco3)CC2)cc1)c1cc(Br)ccc1Cl	44*	/	11	/	1	7	49*
CCOC(=O)Nc1cccc(OCC(=O)Nc2ccc3c(c2)CCC3)c1	/	/	/	/	-2	/	/
Nc1ccc(O)c([N+](=O)[O-])c1	3	/	-6	/	-8	3	/
COc1ccccc1NC(=O)c1cc(S(=O)(=O)NCc2ccccc2)ccc1F	-6	2	-1	13	2	-4	/
COc1ccc(S(=O)(=O)N2CCCC2CNC(=O)C(=O)NCc2ccco2)cc1 (stereo unspecified)	3	3	5	-5	1	-2	/
CCCN(CCC)CCCNC(=O)c1cn(CC)c2ccc(S(=O)(=O)N3CCc4ccccc4C3)cc2c1=O	-3	-2	16	13	-1	0	/
COC(=O)c1cc(OCC(=O)Nc2ccc3c(c2)CCC3)cc(C(=O)OC)c1	/	/	/	/	-6	/	/
CC[n+]1c(/C=C/N(C)c2ccccc2)oc2ccc(Cl)cc21	1	-1	-2	3	-12	-1	/
NS(=O)(=O)c1ccc(NC(=O)CSc2nc(Nc3ccccc3)nc(N3CCOCC3)n2)cc1	2	-2	-7	4	-4	-1	/
COc1ccc(N2CCN(C(=O)c3ccc(-n4nc(C)cc4C)cc3)CC2)cc1	41*	-3	-2	0	2	-2	39*
COc1ccc(/C=N/NC(=O)c2ccc(F)cc2)cc1CN1CCc2cc(OC)c(OC)cc2C1C (stereo unspecified)	-14	-10	0	4	-2	-8	/
N#Cc1ccc(-c2ccc(OCC(=O)NCCc3ccccc3)cc2)cc1	35*	-3	0	-3	0	4	15
O=C(NCCNC(=O)c1cc(OCC(F)(F)F)ccc1OCC(F)(F)F)Nc1ccc(OC(F)(F)F)cc1	26*	-11	-11	-4	1	11	35*
Cn1c(=O)c2c(ncn2CC(=O)N/N=C/C(Cl)=C/c2ccccc2)n(C)c1=O	32*	0	3	-1	-1	8	22
CC(NCc1ccc(OCc2ccc(Cl)cc2)cc1)C(O)c1ccccc1 (stereo unspecified)	39*	3	-8	-1	0	1	38*
CC(NC(=O)CN1CCOCC1)c1ccccc1 (stereo unspecified)	-5	0	16	10	-5	-3	/
Cc1ccc(-c2noc(C3CCN(S(=O)(=O)c4ccc5c(c4)OCCO5)CC3)n2)o1	56*	0	7	2	0	6	54*	LYPLA2 ABPP=9
CCN(CC)S(=O)(=O)c1ccc(N2CCOCC2)c(NC(=O)c2cc(=O)[nH]c3ccccc23)c1	36*	-2	-5	-5	-5	-1	43*
COc1ccc(N2CCN(C(=O)CN(c3cccc(OC)c3)S(=O)(=O)c3ccccc3)CC2)cc1	-4	-2	5	6	-1	0	/
CC(=O)Nc1cccc(C(=O)OCC(=O)c2ccc(S(=O)(=O)N3CCCCC3)cc2)c1	66*	2	-9	15	-2	8	62*
SMILES	LYPLA2 counter	Fam108B counter	PME-1 primary	GSTO1 counter	PAD4 inh	LYPLA1 counter	LYPLA2 confirm	others
Cc1cc(SCc2cccc(C(F)(F)F)c2)nc(=O)[nH]1	6	2	0	1	-3	1	/
COc1ccc(Nc2nc(Cl)nc(Nc3ccc(OC)cc3)n2)cc1	0	0	3	4	-6	1	/
CC(C)Cn1c(SC(C)C(=O)NC2CC2)nnc1-c1ccccc1F (stereo unspecified)	1	/	1	/	2	0	/
CCn1c(SCC(=O)c2ccc(F)cc2)nnc1-c1ccoc1C	35*	-2	-1	8	-2	5	-3
COc1ccc(N/C=C(\C#N)c2ccc(OCCCF)cc2)cc1	73*	3	6	6	3	6	61*	LYPLA2 ABPP=37
O=C(N=Nc1c(O)[nH]c2ccccc12)c1cccc(S(=O)(=O)N2CCCCC2)c1	-8	0	4	12	-1	-4	/
COc1ccc(Cl)cc1NC(=O)c1noc(C)c1[N+](=O)[O-]	28*	2	3	18	-1	-1	36*
Cc1ccc(N=Cc2ccc(N(C)C)cc2)cc1	6	-3	-4	6	-1	3	/
CCOC(=O)c1ccc(NC(=O)c2cccc(S(=O)(=O)N3CCN(C(C)=O)CC3)c2)cc1	0	-1	0	1	-2	-11	/
Cc1nn(CC(=O)N2CCN(Cc3ccccc3)CC2)c(=O)c2ccccc12	5	0	-3	3	1	-5	/
O=C(NC1CCc2ccccc21)c1cc(COc2cncc(Cl)c2)on1 (stereo unspecified)	43*	1	3	5	0	4	33*
O=C(Cn1cnc2c(NCc3ccccc3)ncnc21)NCCc1cc2ccccc2[nH]1	/	/	/	/	5	/	/
COc1cccc(OCC(O)CN2CCN(CCN3C(=O)c4cccc5cccc(c45)C3=O)CC2)c1 (stereo unspecified)	32*	1	0	8	0	3	34*
COc1ccc2c(c1)CCc1cc(C(=O)N3CCN(c4ccc(N5CCOCC5)nn4)CC3)sc1-2	59*	2	1	7	1	0	60*	LYPLA2 ABPP=23
Cc1cccc(NC(=O)COc2coc(CN3CCN(c4ccccc4)CC3)cc2=O)c1	6	-3	2	8	-1	1	/
Cc1nc2ccccc2n(CC(=O)Nc2cc(Cl)cc(Cl)c2)c1=O	32*	0	-4	-8	-6	-2	42*
O=C(COc1cc(F)ccc1[N+](=O)[O-])NCCN1C(=O)CSC1=O	/	/	/	/	-1	/	/
